This is part of a sample that, as a whole, favours compounds with a hit. Of some 79,000 tested, about 15% had one in any assay. A number with no mark means an inactive call. Active and inactive are the calls of the source. Rule as the data show it: active = growth inhibition above about 70%; inactive = the rest.
assay: NCI Yeast Anticancer Drug Screen. Data for the bub3 strain (AID 167); settings: S. cerevisiae bub3 mutant strain, at 100.0 µM, stronger effect = higher value
Outline: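 Part of a panel of yeast mutants defective in DNA damage repair or cell cycle regulation. Each strain is grown with compound, and inhibition is calculated relative to solvent-treated cultures.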

Compound	growth inhibition
CN(C)c1ccc(C2CC(C)(O)Oc3cc4c(cc32)OCO4)cc1 (centres undefined)	16%
O=P(NC1CCCCC1)(OCc1ccccc1)OCc1ccccc1	2%
COc1oc(C(=O)NC2CCCCC2)c(-c2ccc(Cl)cc2)c1S(=O)(=O)c1ccccc1	84% (active)
C[Si](C)(C)/C=C/CCNC(C#N)c1ccccc1 (centres undefined)	93% (active)
CCOc1ccc(NC(=O)C2=C(C)NC(C)=C(C(=O)Nc3ccc(OCC)cc3)C2c2cccc([N+](=O)[O-])c2)cc1	93% (active)
CN(C)CCOC1(Cc2ccc(F)cc2)CCC(C(C)(C)C)CC1 (centres undefined)	98% (active)
CC1(C)CC(=O)C(/C=N/c2nc(-c3ccccc3)cs2)=C(O)C1	68%
CC(=O)Nc1ccc2c(c1)Cc1cc(N=C3C=CC(=O)O3)ccc1-2	98% (active)
O=C1C=C(Cl)C(=O)C(c2ccc(Cl)cc2)=C1	94% (active)
CNCCCNc1c2ccccc2nc2cccc([N+](=O)[O-])c12	99% (active)
CCCCCCCCCCCC(O)S(=O)(=O)O (centres undefined)	12%
CC(C)OC(=O)c1ccc(CCc2cc(O)c(Br)cc2O)cc1	92% (active)
CCc1cc(O)c(Cl)c(C)c1Cl	85% (active)
C(=Nc1ccc(-c2cc(-c3ccccc3)nc3ccc4ccccc4c23)cc1)c1ccccc1	31%
CSc1nc(C)c(CCOC(C)=O)c(N=P(c2ccccc2)(c2ccccc2)c2ccccc2)n1	92% (active)
CS(=O)(=O)SCc1ccc([N+](=O)[O-])cc1	96% (active)
COC1=C(OC)C(=O)C(Sc2ccc3ccccc3c2)=CC1=O	87% (active)
COc1nc2c(c(=O)n1C)N=C(c1ccccc1)[C@H](C(CC(=O)c1ccccc1)c1ccccc1)C(c1ccccc1)N2 (some centres undefined)	41%
Cc1cc(-c2cc(C)c(O)c(C(C)(C)C)c2)cc(C(C)(C)C)c1O	65%
Nc1cc(N)c(N=Nc2cccc3c(S(=O)(=O)O)cccc23)cc1N=Nc1cc([N+](=O)[O-])ccc1O	53%

Compound	growth inhibition
Nc1ccc(F)cc1S	98% (active)
Brc1ccccc1-c1ncc(-c2ccccc2)o1	76% (active)
COc1cc(C2SCC(=O)N2c2ccc(-c3ccc(-n4c(-c5ccccc5)nc5ccccc5c4=O)cc3)cc2)ccc1O (centres undefined)	41%
Nc1ncnc2c1ncn2C1OC(CO)CC1O (centres undefined)	92% (active)
COc1cc(CSc2ccc(O)cc2)cc(O)c1O	6%
CCOC(=O)C1N=[N+](c2ccccc2)C(=O)/C1=C\n1c(=S)[nH]c2ccc([N+](=O)[O-])cc21 (centres undefined)	3%
CNC(=O)OCc1c(COC(=O)NC)c2n(c1C)-c1ccc(OC)cc1CCC2	99% (active)
O=C(NNc1ccccc1)c1ccc(Cl)c(Cl)c1	14%
Cc1ccc(CC2(OCCN(C)C)CCC(C(C)(C)C)CC2)cc1 (centres undefined)	98% (active)
C[C@]12CC[C@H](O)CC1=CC[C@@H]1C2CC[C@]2(C)C(=O)NC(=O)CC12 (some centres undefined)	86% (active)
CCCC/C=C/C(C)(C(=O)OCC)C(=O)OCC	19%
CCc1c(Cl)c(C)cc(O)c1Cl	85% (active)
O=C(/C=C(/c1ccccc1)N1CCCCC1)c1ccccc1	94% (active)
CCCC(=O)Oc1ccc(/C=N/NC(N)=S)nc1	-21%
CCc1nc2ccc(NCCN(C)C)c3c(=O)c4ccccc4n1c23	26%
Cc1sc2ccc3ccccc3c2[n+]1C	96% (active)
COc1c(O)c(C=O)c(Br)c(C=O)c1O	97% (active)
Cc1ccc(Cl)cc1NC(=O)OCCN(C)C(=O)Nc1cc(Cl)ccc1C	13%
Cc1nc2ccccc2nc1NNc1ccccc1	63%

— PubChem BioAssay (NCI)
